Source: PubChem BioAssay
Compounds with a hit are over-represented: about 1.6% of the library has one in this group of screens.
ATG4B inhibitor – inhibitors of human ATG4B cysteine protease. Q9Y4P1. ATG4B cleavage of LC3-PLA2, NBD-HPC fluorescence, 1 h. inhibition, % at 8.33 µM. 340,000 tested, 0.51% active. AID 504462; in the data active = inhibition above about 40%
Target sequence (Q9Y4P1 whole entry, looked up): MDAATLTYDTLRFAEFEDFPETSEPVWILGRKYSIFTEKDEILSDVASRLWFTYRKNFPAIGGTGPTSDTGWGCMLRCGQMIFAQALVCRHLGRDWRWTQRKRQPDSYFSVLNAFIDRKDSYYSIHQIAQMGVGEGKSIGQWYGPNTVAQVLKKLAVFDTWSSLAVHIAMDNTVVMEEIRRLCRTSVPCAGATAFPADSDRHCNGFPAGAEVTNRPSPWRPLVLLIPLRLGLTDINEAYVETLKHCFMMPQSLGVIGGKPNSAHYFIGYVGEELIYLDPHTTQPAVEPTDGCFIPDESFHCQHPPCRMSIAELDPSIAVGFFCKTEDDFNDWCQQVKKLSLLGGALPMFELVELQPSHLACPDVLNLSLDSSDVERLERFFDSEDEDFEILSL
PKA-R1A act – activates the PKA-R1A holoenzyme complex | 340,000 tested, 0.083% active | activation, % at 11.4 µM | P00514+P68181 | PKA-R1A dissociation, Cy5-IP20 fluorescence polarization; scaled: DMSO 0%, 113 µM cGMP 100%;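 active = percent activation above the mean of all tested compounds plus 3 SD, cut at about 19% in these data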;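 note: higher means more PKAc released from R1A so a rise in polarization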
PKA-R2B activ – activators of human PKA-R2B complex | activation, % at 11.4 µM | PKA-R2B holoenzyme dissociation, Cy5-IP20 fluorescence polarization; R2B truncated from residue 108, S112A mutant; 0% DMSO only, 100% 113 µM cGMP | P22694+P31323 | 340,000 tested, 0.079% active;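 active = activation above a cutoff set at the mean over all compounds plus 3 SD, cut at about 18% in these data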;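 note: higher means more holoenzyme dissociation and a rise in polarization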
VLA-4 inh – inhibition in a human VLA-4 binding assay; 330,000 tested, 0.2% active; inhibition, % (about 7 µM as worked out from the volumes in the protocol); VLA-4 expressing cells, ligand binding flow cytometry; AID 2557; P13612
CendR NRP1 mod – NRP-1/CendR interaction modulation; FAM-RPARPAR peptide binding to NRP-1, fluorescence polarization; O14786; 360,000 tested, 0.85% active; inhibition, % at 25 µM;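 active = inhibition or corrected inhibition above about 18%, plus a signal ratio from 0.5 to 1.5, limit read from the data, passing the limit was not always enough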
ATG4B conf – confirmation of human ATG4B inhibitors; shares compounds with ATG4B inhibitor; ATG4B protease fluorescent substrate cleavage assay; inhibition, % at 8.33 µM; 320 tested, 92% active; AID 504757; in the data active = inhibition above about 39%
PLA2 ctr – inhibits human PLA2, flagging false ATG4B inhibitors; 1,600 tested, 66% active; shares compounds with ATG4B inhibitor; inhibition, % at 8.33 µM; AID 588402; purified PLA2, NBD-C6-HPC fluorescence, 45 min
Target sequence (P04054 whole entry, looked up): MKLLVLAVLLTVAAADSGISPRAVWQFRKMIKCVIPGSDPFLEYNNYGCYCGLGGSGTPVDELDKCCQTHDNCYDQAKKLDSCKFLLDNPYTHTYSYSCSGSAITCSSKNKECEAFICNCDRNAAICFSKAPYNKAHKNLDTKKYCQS
* = called active by the depositor; / = not tested or not shown. Cut-off read from the data, not from the text of the source, unless noted: active = inhibition above about 50%; inactive = the rest.

SMILES | ATG4B inhibitor | PKA-R1A act | PKA-R2B activ | VLA-4 inh | CendR NRP1 mod | PLA2 ctr | others
C=CCn1c(C)cc(C2=NNC(=Nc3ccc(C)cc3)SC2)c1C | 18 | -1 | -4 | 0 | 8 | /
COc1ccc(S(=O)(=O)N2CCC(C(N)=O)CC2)cc1C(=O)N1CCCCCC1 | -5 | -3 | -13 | 4 | 1 | /
C=CCN1C(=O)C(Cc2ccccc2Cl)SC1=Nc1ccc(C(=O)O)cc1 (stereo not drawn) | 55* | 7 | 0 | -7 | 2 | 59*
CC(O)CNc1nc2sc3c(c2c(=O)n1CCc1ccccc1)CCCCC3 (stereo not drawn) | 41* | 3 | -5 | 34 | 4 | 55*
Cc1cccc(NC(=O)COC(=O)c2ccccc2-c2nc3ccccc3s2)c1C | 48* | 0 | -4 | 9 | 4 | 51*
CC1(C(=O)NS(=O)(=O)c2ccccc2OC(F)(F)F)CCN1C(=O)c1ccccc1 (stereo not drawn) | / | / | / | / | 1 | /
N#Cc1c(NC(=O)C2CC(c3ccccc3Cl)=NO2)sc2c1CCC2 (stereo not drawn) | 51* | 1 | -4 | 0 | -2 | 35 | ATG4B conf=63*
Cc1cccc(C(=O)NC2CCN(C(=S)NCc3ccco3)CC2)c1 | -17 | -14 | -5 | -10 | 18 | /
C=CCNC(=O)c1onc(CSc2ccccc2)c1C(=O)NCC=C | -2 | -1 | 4 | 12 | 7 | /
COC(=O)c1ccc(CSc2nc3c(c(=O)n2-c2ccc(C)cc2)SCC3)o1 | 48* | -14 | 0 | 27 | 10 | 70*
c1ccc(CSc2nnc(-c3cccs3)n2Cc2ccco2)cc1 | 58* | 12 | 5 | -19 | -23 | 60*
CC1CC1c1ccc(/C=C(\C#N)C(=O)Nc2ccccc2Cl)o1 (stereo not drawn) | 41* | -4 | 8 | -2 | -11 | 51*
Cc1cc(C)cc(N(CC(=O)Nc2ccccc2-c2ccccc2)S(=O)(=O)c2ccccc2)c1 | 57* | 9 | 9 | -14 | 2 | 14
COC(=O)c1ccc(/C=C(\C#N)C(=O)NC(C)c2ccccc2)cc1 (stereo not drawn) | 1 | -4 | -6 | 13 | 5 | /
NC(=O)c1cc2c(s1)-c1cc(Cl)ccc1SC2 | 44* | -6 | 6 | -7 | -10 | 36
N#Cc1ccc(OCC(=O)Nc2ccc(N3CCCC3)cc2)cc1 | -1 | -3 | 5 | 1 | -12 | /
O=C(NNC(=O)C1[C@H]2CCCC[C@@H]12)Nc1cccc2ccccc12 (stereo partly drawn) | -3 | 10 | 0 | 11 | -5 | /
CC(=O)c1c(C)[nH]c(C(=O)COC(=O)C2CC2)c1C | -13 | 1 | 8 | -4 | 0 | /
O=C(CCSCc1cccc(Cl)c1)NCCc1ccc(Cl)cc1 | 44* | -8 | -8 | 10 | 1 | 16
Cc1cc(C)c2c(C)c(C(=O)Nc3c(C)n(C)n(-c4ccccc4)c3=O)oc2c1 | 71* | -8 | 3 | -11 | 6 | 69*
CC1CCC(NC(=O)CCS(=O)(=O)c2ccc3c(c2)NC(=O)C(C)S3)CC1 (stereo not drawn) | -9 | -5 | -3 | 5 | -6 | /
Cc1nc(NC(=O)c2cccc(-c3cc4ccccc4oc3=O)c2)ccc1Br | 5 | 0 | 3 | 5 | -17 | /
CN(C)c1ccnc(Oc2ccc(C(C)(C)C)cc2)c1C#N | 75* | 9 | -10 | 14 | 2 | 80*
O=C1C(=O)c2c(C(=O)c3ccccc3)coc2-c2ccccc21 | 65* | 8 | 0 | -8 | 16 | 89*
C=CCn1c(SCC(O)Cn2c3ccccc3c3ccccc32)nnc1-c1ccco1 (stereo not drawn) | 46* | -4 | -7 | 4 | 7 | 48
SMILES | ATG4B inhibitor | PKA-R1A act | PKA-R2B activ | VLA-4 inh | CendR NRP1 mod | PLA2 ctr | others
COc1ccc(CCNC(=O)[C@@H](NC(=O)c2ccccc2F)C(C)C)cc1OC | 0 | -8 | -7 | -9 | 6 | /
O=C1CCC(OCc2ccccc2)CCN1CC[C@@H](Sc1ccccc1)c1ccccc1 (stereo partly drawn) | / | / | / | / | -6 | /
O=C(c1ccc(OC2CCN(Cc3ccccc3OC(F)F)CC2)cc1)N1CCCC1 | 42* | 2 | 4 | -5 | 6 | 52*
O=C(COC(=O)C1CC1)NCCc1ccccc1 | -5 | 2 | 7 | 5 | 6 | /
Cc1ccccc1CN(C)CC(=O)Nc1ccccc1-c1ccccc1 | 51* | -6 | 1 | -2 | -10 | 54*
COc1ccccc1CNC(=O)CS(=O)(=O)c1ccccc1 | -6 | 0 | 3 | 0 | 11 | /
O=C(Nc1ccc(Cl)cc1)Nc1nc(-c2ccccc2O)cs1 | -9 | -4 | 0 | 4 | -1 | /
Cc1cccc(/C(N)=N/OC(=O)Cc2cccc3ccccc23)c1 | 2 | -4 | -8 | 3 | 2 | /
Cc1nc2ccc(C(=O)N3c4ccccc4N=C(c4ccc5c(c4)OCO5)C3C(=O)NCc3ccccc3)cc2[nH]1 (stereo not drawn) | / | / | / | / | -1 | /
Cc1ccc(S(=O)(=O)N2CCC(C(=O)NCc3ccccc3Cl)CC2)cc1 | 46* | -9 | -6 | 0 | 6 | 45 | ATG4B conf=67*
Cn1c2ccccc2c2c(C(=O)N3CCN(C(=O)c4ccco4)CC3)cn(C3CCCCC3)c(=O)c21 | -6 | 2 | -4 | 10 | 14 | /
COc1cccc(NC(=O)Cc2ccccc2)c1 | 1 | -3 | 1 | 28 | 2 | /
Cc1nn2c(COc3ccc(NC(=O)c4ccccc4Cl)cc3)nnc2c2ccccc12 | 43* | 3 | -2 | 4 | -10 | 39
COc1cc(Cl)c(C)cc1N1C(=O)CN(Cc2ccccc2)C1=S | 52* | -1 | -13 | 19 | -4 | 69*
CC(C)(C)c1cc(-c2csc(Nc3ccccc3)[n+]2Cc2ccc(C(=O)O)cc2)cc(C(C)(C)C)c1O | 46* | 3 | -2 | -55 | -18 | 56*
Cc1cccc(N2C(=O)CN(Cc3ccccc3)C2=S)c1 | 49* | -14 | 2 | -7 | 8 | 63*
CC(C)=CCN1CCN(Cc2cn(C(C)C)c3ccccc23)CC1CCO (stereo not drawn) | -7 | 6 | 9 | 4 | 17 | /
Cc1ccoc1C(=O)Nc1cccc2ccccc12 | -1 | -6 | -12 | 4 | 6 | /
COc1ccc(S(=O)(=O)Nc2ccccc2C(=O)N2CCCCC2)cc1C | -1 | -4 | 1 | 6 | 9 | /
Cc1ccccc1C(=O)Nc1sc(C)c(C)c1C(=O)c1ccccc1 | 41* | 1 | 0 | -58 | -6 | 61*
